± gives the standard deviation of the averaged measurements. The full data set covers some 5,400 targets. This sample favours those with the largest changes.
Compound: Nc1nc2c(ncn2[C@@H]2O[C@H](COP(=O)(O)OP(=O)(O)OP(=O)(O)O)[C@@H](O)[C@H]2O)c(=O)[nH]1 [guanosine triphosphate]
Experiment: NP40-soluble protein abundance relative to vehicle (solubility fold change) (ratio); higher = more soluble protein in presence of GTP
Method in brief: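 Across three independent experiments, values are fold changes against the detergent-processed vehicle for each replicate, based on vsn-normalised intensities. The samples were Jurkat crude lysate treated with eight concentrations (0.1 to 10 mM) for 10 min at room temperature and then 3 min at 37 °C. Lysate was solubilised with 0.8% NP40 and benzonase, ultracentrifuged, and the supernatant analysed by TMT-labelled LC-MS/MS.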

Sequence of UniProt P28161 (P28161 whole entry): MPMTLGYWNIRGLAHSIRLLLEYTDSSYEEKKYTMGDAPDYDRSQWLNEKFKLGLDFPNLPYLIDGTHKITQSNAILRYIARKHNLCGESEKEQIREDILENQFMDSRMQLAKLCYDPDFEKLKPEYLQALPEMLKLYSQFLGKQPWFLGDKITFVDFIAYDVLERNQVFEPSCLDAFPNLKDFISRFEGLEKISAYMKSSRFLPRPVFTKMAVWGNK
Sequence of UniProt P06239 (P06239 whole entry, looked up): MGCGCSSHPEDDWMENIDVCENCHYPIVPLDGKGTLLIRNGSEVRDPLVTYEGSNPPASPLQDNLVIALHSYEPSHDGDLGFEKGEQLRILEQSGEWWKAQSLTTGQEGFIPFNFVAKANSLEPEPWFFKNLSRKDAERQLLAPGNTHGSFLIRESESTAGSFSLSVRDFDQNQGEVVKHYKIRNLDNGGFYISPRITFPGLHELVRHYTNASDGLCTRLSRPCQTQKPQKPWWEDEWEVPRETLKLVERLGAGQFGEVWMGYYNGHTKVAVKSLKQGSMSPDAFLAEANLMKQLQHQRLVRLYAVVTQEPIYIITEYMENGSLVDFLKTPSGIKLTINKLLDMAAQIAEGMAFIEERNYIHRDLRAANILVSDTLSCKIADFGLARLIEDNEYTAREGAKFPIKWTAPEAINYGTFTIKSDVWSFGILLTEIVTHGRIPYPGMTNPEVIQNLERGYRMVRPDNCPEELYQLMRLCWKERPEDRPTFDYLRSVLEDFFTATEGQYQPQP
Sequence of UniProt O75531 (O75531 whole entry): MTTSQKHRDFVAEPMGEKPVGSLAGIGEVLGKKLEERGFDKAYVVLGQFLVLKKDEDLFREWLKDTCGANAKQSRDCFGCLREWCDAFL
Sequence of UniProt O76003 (O76003 whole entry): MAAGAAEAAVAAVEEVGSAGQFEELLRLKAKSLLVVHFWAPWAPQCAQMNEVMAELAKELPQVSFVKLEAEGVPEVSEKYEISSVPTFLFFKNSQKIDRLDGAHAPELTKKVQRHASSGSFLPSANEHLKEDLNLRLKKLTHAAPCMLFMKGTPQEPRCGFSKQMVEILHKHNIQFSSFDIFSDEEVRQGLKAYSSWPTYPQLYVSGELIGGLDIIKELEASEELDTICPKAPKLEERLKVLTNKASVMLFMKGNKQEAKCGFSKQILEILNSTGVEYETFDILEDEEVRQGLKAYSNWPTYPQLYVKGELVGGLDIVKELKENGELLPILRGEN
Sequence of UniProt O60488 (O60488 whole entry, one chain of several): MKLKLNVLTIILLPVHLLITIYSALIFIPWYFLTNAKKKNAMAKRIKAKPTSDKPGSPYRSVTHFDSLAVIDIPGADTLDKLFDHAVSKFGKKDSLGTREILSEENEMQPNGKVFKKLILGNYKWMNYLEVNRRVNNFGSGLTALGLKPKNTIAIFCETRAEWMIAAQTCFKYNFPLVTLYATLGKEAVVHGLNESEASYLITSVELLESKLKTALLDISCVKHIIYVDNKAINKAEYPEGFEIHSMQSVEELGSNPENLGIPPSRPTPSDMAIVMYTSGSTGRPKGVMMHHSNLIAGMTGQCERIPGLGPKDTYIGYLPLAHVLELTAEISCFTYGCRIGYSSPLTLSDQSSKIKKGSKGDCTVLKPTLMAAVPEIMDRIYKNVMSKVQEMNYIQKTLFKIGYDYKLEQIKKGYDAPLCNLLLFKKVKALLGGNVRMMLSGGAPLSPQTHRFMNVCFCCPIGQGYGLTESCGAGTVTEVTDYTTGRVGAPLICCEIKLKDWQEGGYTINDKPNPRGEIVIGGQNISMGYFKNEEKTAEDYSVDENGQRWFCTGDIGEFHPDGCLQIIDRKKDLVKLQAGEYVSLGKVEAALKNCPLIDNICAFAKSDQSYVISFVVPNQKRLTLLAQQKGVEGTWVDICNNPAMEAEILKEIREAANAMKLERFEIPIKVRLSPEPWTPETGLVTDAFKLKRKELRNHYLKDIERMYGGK
Sequence of UniProt O94906 (O94906 whole entry): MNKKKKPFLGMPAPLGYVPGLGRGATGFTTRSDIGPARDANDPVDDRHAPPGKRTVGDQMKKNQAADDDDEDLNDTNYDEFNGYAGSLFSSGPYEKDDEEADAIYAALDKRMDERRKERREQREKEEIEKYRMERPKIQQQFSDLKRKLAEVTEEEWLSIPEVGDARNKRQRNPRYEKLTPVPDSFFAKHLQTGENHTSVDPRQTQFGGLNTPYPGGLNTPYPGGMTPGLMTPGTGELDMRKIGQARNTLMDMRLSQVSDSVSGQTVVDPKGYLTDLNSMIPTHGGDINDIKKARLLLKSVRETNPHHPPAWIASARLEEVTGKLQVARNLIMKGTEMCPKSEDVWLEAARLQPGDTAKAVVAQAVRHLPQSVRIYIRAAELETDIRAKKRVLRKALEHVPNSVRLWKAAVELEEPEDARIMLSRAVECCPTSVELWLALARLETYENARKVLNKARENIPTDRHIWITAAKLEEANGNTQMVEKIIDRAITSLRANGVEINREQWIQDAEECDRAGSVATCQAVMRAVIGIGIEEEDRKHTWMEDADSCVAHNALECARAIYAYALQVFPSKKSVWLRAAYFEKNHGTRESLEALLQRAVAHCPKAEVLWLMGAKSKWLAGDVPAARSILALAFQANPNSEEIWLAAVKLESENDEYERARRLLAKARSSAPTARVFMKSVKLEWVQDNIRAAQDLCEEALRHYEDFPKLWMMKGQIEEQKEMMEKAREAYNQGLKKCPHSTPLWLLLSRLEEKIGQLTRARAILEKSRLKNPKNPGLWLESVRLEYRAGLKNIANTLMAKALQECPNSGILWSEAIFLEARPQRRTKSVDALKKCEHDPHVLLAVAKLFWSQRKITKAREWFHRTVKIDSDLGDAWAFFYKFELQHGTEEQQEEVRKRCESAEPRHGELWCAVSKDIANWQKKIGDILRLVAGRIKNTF
Sequence of UniProt O75400 (O75400 whole entry): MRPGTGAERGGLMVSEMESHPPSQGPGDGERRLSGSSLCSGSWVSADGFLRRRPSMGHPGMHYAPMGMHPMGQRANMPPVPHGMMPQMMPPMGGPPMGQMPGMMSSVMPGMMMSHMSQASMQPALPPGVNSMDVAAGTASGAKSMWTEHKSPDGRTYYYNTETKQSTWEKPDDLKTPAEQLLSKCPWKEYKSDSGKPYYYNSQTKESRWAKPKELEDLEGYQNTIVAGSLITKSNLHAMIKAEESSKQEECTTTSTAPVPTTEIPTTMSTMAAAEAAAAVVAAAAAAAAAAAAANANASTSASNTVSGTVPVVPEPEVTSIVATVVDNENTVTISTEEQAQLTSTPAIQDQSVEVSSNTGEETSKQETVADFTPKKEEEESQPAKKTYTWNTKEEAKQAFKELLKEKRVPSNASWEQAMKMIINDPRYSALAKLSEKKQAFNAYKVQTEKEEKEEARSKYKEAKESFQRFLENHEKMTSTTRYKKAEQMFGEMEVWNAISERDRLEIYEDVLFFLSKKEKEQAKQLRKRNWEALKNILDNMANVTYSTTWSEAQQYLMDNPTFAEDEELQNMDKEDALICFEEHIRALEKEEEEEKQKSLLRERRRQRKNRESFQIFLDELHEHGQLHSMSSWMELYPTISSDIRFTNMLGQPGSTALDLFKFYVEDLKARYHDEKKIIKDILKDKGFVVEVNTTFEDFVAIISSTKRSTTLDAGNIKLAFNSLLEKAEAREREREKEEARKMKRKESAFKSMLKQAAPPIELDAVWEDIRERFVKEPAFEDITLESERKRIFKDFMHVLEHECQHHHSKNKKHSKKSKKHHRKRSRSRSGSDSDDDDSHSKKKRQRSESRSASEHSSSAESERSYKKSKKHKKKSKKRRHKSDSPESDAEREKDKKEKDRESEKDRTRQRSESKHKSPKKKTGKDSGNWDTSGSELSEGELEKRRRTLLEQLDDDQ
Sequence of UniProt O14776 (O14776 whole entry): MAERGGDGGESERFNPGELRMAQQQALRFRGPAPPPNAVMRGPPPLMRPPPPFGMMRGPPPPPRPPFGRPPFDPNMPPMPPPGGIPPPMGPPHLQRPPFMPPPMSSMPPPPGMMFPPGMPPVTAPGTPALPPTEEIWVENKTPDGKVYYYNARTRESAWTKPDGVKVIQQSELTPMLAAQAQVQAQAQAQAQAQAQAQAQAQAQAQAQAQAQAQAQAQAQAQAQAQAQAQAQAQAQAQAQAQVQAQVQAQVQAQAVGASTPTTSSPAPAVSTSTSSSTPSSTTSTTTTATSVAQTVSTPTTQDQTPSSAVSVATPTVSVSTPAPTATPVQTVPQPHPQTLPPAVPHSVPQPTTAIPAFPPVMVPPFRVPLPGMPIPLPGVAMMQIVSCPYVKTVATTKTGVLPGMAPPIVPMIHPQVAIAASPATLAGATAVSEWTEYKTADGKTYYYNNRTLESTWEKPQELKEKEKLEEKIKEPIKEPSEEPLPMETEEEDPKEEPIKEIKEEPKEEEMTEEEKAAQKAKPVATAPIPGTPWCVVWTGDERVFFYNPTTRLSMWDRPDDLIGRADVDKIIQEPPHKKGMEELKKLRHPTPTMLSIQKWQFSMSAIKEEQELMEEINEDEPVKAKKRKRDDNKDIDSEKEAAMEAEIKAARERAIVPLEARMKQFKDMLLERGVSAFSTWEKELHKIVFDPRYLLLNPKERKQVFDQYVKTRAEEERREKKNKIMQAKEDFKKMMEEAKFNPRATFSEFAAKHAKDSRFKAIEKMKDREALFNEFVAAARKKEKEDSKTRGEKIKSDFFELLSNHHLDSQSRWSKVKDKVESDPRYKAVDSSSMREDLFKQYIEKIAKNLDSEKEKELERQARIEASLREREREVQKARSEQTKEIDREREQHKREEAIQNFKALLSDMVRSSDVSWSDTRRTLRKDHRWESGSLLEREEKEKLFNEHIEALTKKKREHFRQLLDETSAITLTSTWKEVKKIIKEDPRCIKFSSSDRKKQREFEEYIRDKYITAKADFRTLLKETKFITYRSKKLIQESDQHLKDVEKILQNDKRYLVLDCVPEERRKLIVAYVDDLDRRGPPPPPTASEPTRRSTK
Sequence of UniProt P16949 (P16949 whole entry): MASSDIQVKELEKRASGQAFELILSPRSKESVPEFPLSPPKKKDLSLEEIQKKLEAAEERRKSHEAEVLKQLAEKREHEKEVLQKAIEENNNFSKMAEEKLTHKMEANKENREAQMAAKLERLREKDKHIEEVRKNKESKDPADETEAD

Target	NP40-soluble protein abundance (concentration: 0.1mM)	NP40-soluble protein abundance (concentration: 0.5mM)	NP40-soluble protein abundance (concentration: 1mM)	NP40-soluble protein abundance (concentration: 2mM)	NP40-soluble protein abundance (concentration: 4mM)	NP40-soluble protein abundance (concentration: 6mM)	NP40-soluble protein abundance (concentration: 8mM)	NP40-soluble protein abundance (concentration: 10mM)
ANXA5 (UniProt P08758)	0.882 ± 0.07	0.908 ± 0.054	0.878 ± 0.077	0.854 ± 0.076	0.819 ± 0.073	0.843 ± 0.089	0.794 ± 0.081	0.809 ± 0.085
UniProt O95644|O95644-10|O95644-11|O95644-2|O95644-3|O95644-4|O95644-5|O95644-6|O95644-8	1.01 ± 0.2	1.07 ± 0.094	1.25 ± 0.18	1.37 ± 0.17	1.31 ± 0.29	1.34 ± 0.19	1.17 ± 0.053	1.34 ± 0.3
BANF1 (UniProt O75531)	1.42 ± 0.34	2.98 ± 1.1	5.2 ± 3	5.54 ± 3.3	5.21 ± 3.3	5.08 ± 3	4.35 ± 2	5.71 ± 3.2
GLRX3 (UniProt O76003)	0.92 ± 0.052	0.946 ± 0.058	0.934 ± 0.068	0.882 ± 0.088	0.864 ± 0.075	0.885 ± 0.085	0.885 ± 0.035	0.871 ± 0.081
UniProt P25705|P25705-2	0.981 ± 0.022	1.04 ± 0.057	0.998 ± 0.062	1.01 ± 0.087	0.986 ± 0.088	1.03 ± 0.11	1.01 ± 0.11	0.995 ± 0.098
MCM2 (UniProt P49736)	1.01 ± 0.052	1.07 ± 0.071	0.975 ± 0.074	0.985 ± 0.099	0.974 ± 0.1	0.983 ± 0.1	0.944 ± 0.083	0.929 ± 0.074
UniProt P35606|P35606-2	1.04 ± 0.075	1.07 ± 0.11	0.994 ± 0.089	1.04 ± 0.12	1.04 ± 0.12	1.03 ± 0.12	1.01 ± 0.097	0.984 ± 0.087
CRKL (UniProt P46109)	0.973 ± 0.029	0.958 ± 0.058	0.967 ± 0.092	0.932 ± 0.073	0.921 ± 0.076	0.906 ± 0.089	0.923 ± 0.093	0.876 ± 0.086
UniProt O75143|O75143-2|O75143-5	0.993 ± 0.038	0.996 ± 0.042	1.01 ± 0.065	1.02 ± 0.081	0.967 ± 0.024	0.959 ± 0.088	0.937 ± 0.058	0.947 ± 0.041
TIMM44 (UniProt O43615)	0.992 ± 0.035	0.989 ± 0.041	0.993 ± 0.057	0.946 ± 0.058	0.954 ± 0.09	0.914 ± 0.082	0.946 ± 0.058	0.93 ± 0.064
UniProt O43399|O43399-5|O43399-7	0.814 ± 0.11	0.76 ± 0.039	1 ± 0.15	0.946 ± 0.028	0.91 ± 0.03	0.916 ± 0.033	0.875 ± 0.16	1.08 ± 0.15
UniProt O75400|O75400-2|O75400-3	1.02 ± 0.05	1.11 ± 0.036	1.23 ± 0.083	1.25 ± 0.076	1.37 ± 0.21	1.52 ± 0.24	1.81 ± 0.37	1.89 ± 0.41
UniProt P50395|Q5SX86	0.966 ± 0.022	0.999 ± 0.023	0.916 ± 0.02	0.899 ± 0.0095	0.882 ± 0.012	0.89 ± 0.017	0.859 ± 0.04	0.829 ± 0.057
H7BYN4|Q02241|Q02241-2|Q02241-3 (UniProt Q02241)	1.1 ± 0.048	1.03 ± 0.036	1.0707 ± 0.00082	1.09 ± 0.021	1.114 ± 0.0076	1.13 ± 0.046	1.12 ± 0.084	1.09 ± 0.041
FXR2 (UniProt P51116)	1.08 ± 0.054	1.13 ± 0.081	1.27 ± 0.064	1.51 ± 0.14	1.8 ± 0.22	1.97 ± 0.25	2.13 ± 0.29	2.23 ± 0.35
UniProt P20339|P20339-2	0.999 ± 0.016	1.08 ± 0.04	0.875 ± 0.057	0.937 ± 0.059	0.865 ± 0.034	0.85 ± 0.024	0.82 ± 0.13	0.828 ± 0.14
UniProt P27540|P27540-2|P27540-4	0.978 ± 0.071	0.957 ± 0.12	0.957 ± 0.027	0.982 ± 0.11	1.02 ± 0.023	0.961 ± 0.055	0.961 ± 0.059	0.927 ± 0.027
UniProt P27824|P27824-2	0.965 ± 0.034	1 ± 0.013	0.95 ± 0.04	0.928 ± 0.048	0.883 ± 0.061	0.922 ± 0.06	0.906 ± 0.035	0.896 ± 0.051
K7EPN2|P22830|P22830-2 (UniProt P22830)	1.06 ± 0.013	1.06 ± 0.034	0.972 ± 0.015	0.945 ± 0.055	0.958 ± 0.039	0.939 ± 0.03	0.928 ± 0.043	0.885 ± 0.05

Target	NP40-soluble protein abundance (concentration: 0.1mM)	NP40-soluble protein abundance (concentration: 0.5mM)	NP40-soluble protein abundance (concentration: 1mM)	NP40-soluble protein abundance (concentration: 2mM)	NP40-soluble protein abundance (concentration: 4mM)	NP40-soluble protein abundance (concentration: 6mM)	NP40-soluble protein abundance (concentration: 8mM)	NP40-soluble protein abundance (concentration: 10mM)
PARP1 (UniProt P09874)	1.02 ± 0.026	1.05 ± 0.034	1.05 ± 0.033	1.15 ± 0.052	1.31 ± 0.069	1.43 ± 0.054	1.47 ± 0.043	1.5 ± 0.028
IGHMBP2 (UniProt P38935)	1.07 ± 0.072	1.09 ± 0.1	1.14 ± 0.099	1.26 ± 0.17	1.44 ± 0.26	1.6 ± 0.27	1.7 ± 0.43	1.92 ± 0.48
STMN1 (UniProt P16949)	0.911 ± 0.0092	0.899 ± 0.048	0.994 ± 0.014	0.909 ± 0.042	0.85 ± 0.069	0.935 ± 0.1	0.971 ± 0.089	0.995 ± 0.041
UniProt O94906|O94906-2	1.06 ± 0.055	1.17 ± 0.086	1.26 ± 0.17	1.42 ± 0.27	1.66 ± 0.44	1.91 ± 0.46	2.23 ± 0.58	2.34 ± 0.6
UniProt O60508|Q5SRN1	1.07 ± 0.031	1.1 ± 0.017	1.09 ± 0.022	1.072 ± 0.0076	1.05 ± 0.034	1.07 ± 0.053	1.11 ± 0.013	1.08 ± 0.042
EIF2S3 (UniProt P41091)	1.02 ± 0.024	1.05 ± 0.045	0.967 ± 0.015	0.98 ± 0.071	0.981 ± 0.04	0.995 ± 0.038	0.956 ± 0.025	0.931 ± 0.065
UniProt P17812	1.04 ± 0.085	1.03 ± 0.089	0.924 ± 0.05	0.916 ± 0.096	0.904 ± 0.077	0.883 ± 0.076	0.864 ± 0.041	0.819 ± 0.086
UniProt O14776|O14776-2	0.97 ± 0.042	0.962 ± 0.056	0.979 ± 0.047	0.953 ± 0.083	0.989 ± 0.079	1.01 ± 0.084	1.05 ± 0.05	1.04 ± 0.071
HIST1H1C (UniProt P16403)	0.984 ± 0.038	1.11 ± 0.074	1.18 ± 0.072	1.22 ± 0.048	1.23 ± 0.096	1.38 ± 0.074	1.26 ± 0.1	1.78 ± 0.15
YARS (UniProt P54577)	0.952 ± 0.037	0.969 ± 0.029	0.92 ± 0.042	0.878 ± 0.048	0.864 ± 0.061	0.874 ± 0.048	0.872 ± 0.043	0.849 ± 0.066
UniProt P54578|P54578-2	0.975 ± 0.029	0.998 ± 0.021	0.935 ± 0.027	0.922 ± 0.013	0.903 ± 0.026	0.897 ± 0.02	0.895 ± 0.038	0.876 ± 0.046
UniProt P12931|P12931-2	1.05 ± 0.05	1.05 ± 0.063	0.955 ± 0.018	0.9845 ± 0.0092	0.905 ± 0.063	0.896 ± 0.015	0.894 ± 0.052	0.837 ± 0.074
UniProt P06239|P06239-3	1.013 ± 0.0087	1.04 ± 0.034	0.994 ± 0.022	1 ± 0.032	1 ± 0.023	0.963 ± 0.015	0.929 ± 0.026	0.919 ± 0.039
P0DN76|Q01081|Q01081-2 (UniProt Q01081+P0DN76)	1.23 ± 0.074	1.61 ± 0.28	1.64 ± 0.32	1.67 ± 0.32	1.71 ± 0.36	1.78 ± 0.4	1.79 ± 0.45	1.76 ± 0.38
UniProt O60488|O60488-2|D6RD96	1.02 ± 0.028	1.08 ± 0.053	0.9363 ± 0.0046	0.939 ± 0.066	0.908 ± 0.045	0.905 ± 0.049	0.894 ± 0.039	0.843 ± 0.086
UniProt O15042|O15042-2|E7ET15	1 ± 0.011	1.08 ± 0.013	1.15 ± 0.05	1.18 ± 0.094	1.24 ± 0.13	1.32 ± 0.14	1.4 ± 0.22	1.37 ± 0.23
UniProt O43665|O43665-2|O43665-3	0.802 ± 0.079	0.748 ± 0.035	0.872 ± 0.14	0.865 ± 0.068	0.791 ± 0.038	0.837 ± 0.034	0.79 ± 0.089	0.909 ± 0.14
GSTM2 (UniProt P28161)	1.03 ± 0.058	0.947 ± 0.051	1 ± 0.1	0.976 ± 0.085	0.956 ± 0.1	0.932 ± 0.11	0.886 ± 0.091	0.899 ± 0.12
POLR2E (UniProt P19388)	1.06 ± 0.11	1.09 ± 0.11	1.15 ± 0.16	1.19 ± 0.18	1.22 ± 0.18	1.19 ± 0.19	1.16 ± 0.16	1.11 ± 0.16

— the supplement of paper PMC6411743
